Hits are enriched below; roughly 18% of the tested compounds scored in any of these assays.
TDP1 cell noCPT – qHTS for Inhibitors of human tyrosyl-DNA phosphodiesterase 1 (TDP1): qHTS in cells in absence of CPT; actives 15% (n = 420,000); Potency, µM (series often up to 46.2 µM), for the others: at the top dose activity change, negative = growth inhibition, hits mostly inhibitors; AID 686978, 2013; DT40 Tdp1-/- hTDP1 cells, no CPT, ATP luminescence, 48 h; also: potency is read from the fitted curve at half-maximal effect; nearly all actives have a fitted effect of over 55% in size
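Stably hTDP1-transfected Tdp1-null chicken DT40 cells were treated with library compounds minus camptothecin and grown for at least 48 hr at 37 °C, after which cellular ATP was quantified by luminescence.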
CtBP-E1A blk – CtBP/E1A binding inhibition | actives 0.49% (n = 340,000) | AlphaScreen GST-E1A/His-CtBP binding, 1536-well; hits give low values | activity change, % (concentration not given with the values) | AID 651724; in the data active = activity change below about -65%; inconclusive = mostly about -30% to -63%
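AlphaScreen with 125 nM GST-E1A and 125 nM His-CtBP (5X stocks) in Tris pH 8.0, 300 mM NaCl, BSA, Tween 20, TCEP. Compounds preincubated 2 h at 37 deg C, then glutathione donor/nickel acceptor beads added for 1 h at 37 deg C in dark.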
DT40 TDP1 CPT – DT40-hTDP1 cell growth loss with CPT; chicken DT40 Tdp1-/-;hTDP1 cells + 20 nM CPT, ATP luminescence, 48 h; Potency, µM (highest dose often 46.2 µM), without a hit: at the top dose activity change, negative = growth inhibition, actives largely listed as inhibitors; actives 12% (n = 420,000); AID 686979; also: potency is read from the fitted curve at half-maximal effect; nearly all actives have a fitted effect of over 55% in size
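Cell growth measured by CellTiter-Glo luminescence after a minimum 48 h, 37 C compound exposure with 20 nM CPT in Tdp1-knockout DT40 cells stably expressing hTDP1, seeded 400/well; qHTS titration format.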
TDP1 block – TDP1 (human) enzyme inhibition. AID 485290. actives 0.28% (n = 350,000). recombinant TDP1, AlphaScreen DNA substrate cleavage. Q9NUW8. Potency, µM (top dose mostly 130 µM), inactives show top-dose activity change, negative = inhibition, hits mostly inhibitors; also: potency is read from the fitted curve at half-maximal effect; nearly all actives have a fitted effect of over 40% in size
Target sequence (Q9NUW8 whole entry, looked up): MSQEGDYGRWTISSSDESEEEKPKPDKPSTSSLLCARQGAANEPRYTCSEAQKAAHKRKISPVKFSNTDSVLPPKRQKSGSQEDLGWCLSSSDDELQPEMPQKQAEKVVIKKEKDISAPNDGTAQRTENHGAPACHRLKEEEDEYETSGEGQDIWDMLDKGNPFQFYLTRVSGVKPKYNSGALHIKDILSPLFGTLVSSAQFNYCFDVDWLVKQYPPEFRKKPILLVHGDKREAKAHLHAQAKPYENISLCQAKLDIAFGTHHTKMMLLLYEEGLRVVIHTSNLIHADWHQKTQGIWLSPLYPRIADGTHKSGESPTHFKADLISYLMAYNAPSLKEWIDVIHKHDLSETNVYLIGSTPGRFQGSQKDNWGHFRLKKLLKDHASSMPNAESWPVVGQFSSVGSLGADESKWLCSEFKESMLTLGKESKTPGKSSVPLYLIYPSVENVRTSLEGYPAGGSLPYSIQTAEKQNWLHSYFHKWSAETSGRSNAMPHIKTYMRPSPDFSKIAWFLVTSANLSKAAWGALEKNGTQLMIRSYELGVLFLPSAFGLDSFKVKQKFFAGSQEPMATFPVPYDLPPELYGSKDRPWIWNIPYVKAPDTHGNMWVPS
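Signal: AlphaScreen proximity between streptavidin donor and anti-FITC acceptor beads on intact substrate. Reaction: Tdp1 1 nM, substrate 15 nM final, 5 min RT after 15 min compound preincubation.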
Six1-Eya2 inh – Six1/Eya2 interaction inhibition. activity change, % (concentration not given with the values). Q15475+O00167. actives 0.56% (n = 360,000). AlphaScreen GST-Six1/His-Eya2 binding, biochemical; hits give low values; in the data active = activity change below about -65%; inconclusive = mostly about -30% to -63%
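Homogeneous AlphaScreen proximity assay pairing GST-Six1 with His-tagged Eya2 (added as 5X mix: 250 nM and 500 nM) in 50 mM Tris pH 8.0, 300 mM NaCl, 1 mM TCEP. Glutathione donor and nickel acceptor beads; 1 h, 37 °C, dark.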
IL-1B inflam inh – inhibitors of inflammasome signaling (IL-1 beta secretion); AID 743279; THP-1 LPS/ATP IL-1B secretion, AlphaLISA, 16 h; hits give low values; actives 4.7% (n = 360,000); activity change, % at 57.5 µM; in the data active = activity change below about -50%; inconclusive = mostly about -30% to -49%
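THP-1 cells pretreated 1 hr with compounds (up to 57.5 uM final), then stimulated with LPS (250 ng/mL final) plus ATP (1.25 mM final); secreted IL-1B measured by AlphaLISA after 16 hr, decreased signal indicating inhibition.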
* marks the source's active call; other numbers are inactive results; [ ] = remark or other dose. Unless noted, calls follow the shape of the dose curve; as a rule, active = well fitted curve in the direction sought with a large enough effect; inconclusive = small, poorly fitted or top-dose-only effect, or another doubt; inactive = no such curve, though single readings can be large; an effect the other way counts as inactive or inconclusive. % is scaled to controls: 0 for no effect and ±100 for the full control effect.

OCC1OC(C#Cc2ccccc2)C=CC1OCc1ccccc1 (stereo not given) was read as TDP1 block 10%[21 µM].
`Cc1cccc([C@H]2[C@@H]3C=CCC[C@@]3(C)C(=O)N2Cc2ccccc2)c1` gave TDP1 block 3%.
For CCN(CC)c1nc(NN)nc(Nc2ccc(C)c(Cl)c2)n1 the results were TDP1 cell noCPT inconclusive, CtBP-E1A blk 4, DT40 TDP1 CPT inconclusive, Six1-Eya2 inh -6 and IL-1B inflam inh -76*.
Screening COc1cccc(/C=N/NC(=O)CNC(=O)c2cccnc2)c1O returned TDP1 cell noCPT 7.3µM*, CtBP-E1A blk -87*, DT40 TDP1 CPT -103%, Six1-Eya2 inh -71* and IL-1B inflam inh 128.
`CN1CCN(c2cc(-c3ccc4ccccc4c3)nc3ccnn23)CC1` gave TDP1 cell noCPT inconclusive, CtBP-E1A blk -2, DT40 TDP1 CPT 23µM*, Six1-Eya2 inh -6 and IL-1B inflam inh -18.
For CC(=O)N1N=C(c2ccccc2)CC1c1cn(Cc2ccccc2)c2ccccc12 (stereo not given) the results were TDP1 cell noCPT inconclusive, CtBP-E1A blk -22, DT40 TDP1 CPT 18µM*, TDP1 block 5%, Six1-Eya2 inh -24 and IL-1B inflam inh -4.
`CS(=O)(=O)N(Cc1ccco1)Cc1ccccc1Cl` gave TDP1 cell noCPT -7%, CtBP-E1A blk 7, DT40 TDP1 CPT -18%, TDP1 block -4%, Six1-Eya2 inh -3 and IL-1B inflam inh -3.
`N#CCC1c2ccccc2CCN1C(=O)Nc1cccc(C(F)(F)F)c1` (stereo not given) gave TDP1 cell noCPT inconclusive, CtBP-E1A blk -4, DT40 TDP1 CPT inconclusive, TDP1 block 1%, Six1-Eya2 inh -10 and IL-1B inflam inh -19.
For CC(=O)c1cccc(Nc2cc(C)nc3ccc(C)cc23)c1 the results were TDP1 cell noCPT inconclusive, CtBP-E1A blk -14, DT40 TDP1 CPT inconclusive, Six1-Eya2 inh -15 and IL-1B inflam inh -6.
Screening CC(=O)c1ccc2c3c(cccc13)C(=O)N(CCc1ccccc1)C2=O returned TDP1 cell noCPT -28%, DT40 TDP1 CPT -4%, TDP1 block -6%, Six1-Eya2 inh -15 and IL-1B inflam inh 62.
Screening CCN1C(=O)[C@H]2[C@@H](c3ccc(-c4ccc(F)cc4)cc3)N[C@@](CC(C)C)(C(=O)OC)[C@H]2C1=O returned TDP1 cell noCPT 18µM*, CtBP-E1A blk 1, DT40 TDP1 CPT 13µM*, Six1-Eya2 inh 4 and IL-1B inflam inh -66*.
Screening CN1C(=O)CC(c2cn(Cc3ccccc3)c3ccccc23)C1=O (stereo not given) returned TDP1 cell noCPT -6%, DT40 TDP1 CPT 0%, TDP1 block 4%, Six1-Eya2 inh -7 and IL-1B inflam inh 38.
`O=C(NC1CCCC1)c1ccc(CSc2nc3cccnc3n2Cc2ccccc2F)cc1` gave TDP1 cell noCPT 21µM*, DT40 TDP1 CPT inconclusive and TDP1 block 1%.
Screening COc1ccc(N2CCN(C(=O)CCS(=O)(=O)c3ccc(C)cc3)CC2)cc1 returned TDP1 cell noCPT -29%, CtBP-E1A blk -3, DT40 TDP1 CPT inconclusive, TDP1 block 8%, Six1-Eya2 inh -6 and IL-1B inflam inh -2.
`N#CCCn1[nH]c(-c2ccccc2)cc1=O` gave TDP1 cell noCPT 1%, CtBP-E1A blk 5, DT40 TDP1 CPT 4%, TDP1 block 2%, Six1-Eya2 inh 0 and IL-1B inflam inh 13.
For COc1ccc(-c2nnc(-c3cc(OC)c(OC)c(OC)c3)o2)cc1OC the results were TDP1 cell noCPT 15µM*, CtBP-E1A blk -15, DT40 TDP1 CPT 15µM*, TDP1 block 0% and Six1-Eya2 inh -9.
For CN(C)c1ccc(/C=N/NC(=O)CNC(=O)c2ccc3c(c2)OCCO3)cc1 the results were TDP1 cell noCPT 11%, CtBP-E1A blk -12, DT40 TDP1 CPT -8%, TDP1 block 6%, Six1-Eya2 inh -5 and IL-1B inflam inh 24.
Screening Cc1ccc(/C=[N+](\[O-])c2ccc(N(C)C)cc2)c2nsnc12 returned TDP1 cell noCPT 16µM*, CtBP-E1A blk -25, DT40 TDP1 CPT 7.3µM*, TDP1 block 8%, Six1-Eya2 inh inconclusive and IL-1B inflam inh -99*.
For Cc1cccc(NC(=O)c2cccc(OC(=S)N3CCOCC3)c2)c1 the results were TDP1 cell noCPT 15µM*, CtBP-E1A blk 3, DT40 TDP1 CPT inconclusive, TDP1 block 5%[0.0935 µM], Six1-Eya2 inh -1 and IL-1B inflam inh 17.
Screening O=C(O)Cc1cc(=O)[nH]n(-c2ccccc2)c1=O returned TDP1 cell noCPT -4%, CtBP-E1A blk -5, DT40 TDP1 CPT 5%, Six1-Eya2 inh 3 and IL-1B inflam inh 0.
Screening COc1ccc(CN2C(=O)C(O)(CC(=O)c3ccc4c(c3)OCO4)c3ccccc32)cc1OC (stereo not given) returned TDP1 cell noCPT 6.3µM*, CtBP-E1A blk -4, DT40 TDP1 CPT 6.3µM*, TDP1 block 2%, Six1-Eya2 inh -1 and IL-1B inflam inh 21.
For O=C(CNC(=O)Cc1ccccc1)NCc1cccs1 the results were TDP1 cell noCPT 0%, CtBP-E1A blk 1, DT40 TDP1 CPT -13%, TDP1 block 1%, Six1-Eya2 inh 1 and IL-1B inflam inh 5.
Screening O=C(c1ccoc1)N1CCC2(CC1)Oc1ccc(Cl)cc1C(=O)C21CC(c2ccc(Cl)cc2)=NO1 (stereo not given) returned TDP1 cell noCPT inconclusive, CtBP-E1A blk -17, DT40 TDP1 CPT 21µM*, TDP1 block 5%, Six1-Eya2 inh -14 and IL-1B inflam inh inconclusive.
`CCCC1=[N+](CC(C)=O)CCn2c(C)ccc21` gave TDP1 cell noCPT 2.3µM*, DT40 TDP1 CPT 3.3µM*, TDP1 block 5%, Six1-Eya2 inh -8 and IL-1B inflam inh -1.

Screening data deposited in PubChem BioAssay by National Center for Advancing Translational Sciences (NCATS).
